Results from PubChem BioAssay (NCATS).
Records with an inconclusive call do not appear. Entries that show only a call come without a potency. Calls of active or inactive are those of the source. Calls come from the whole dose curve.

Assay: Natriuretic polypeptide receptor (hNpr1) antagonism - Pilot counterscreen GloSensor control cell line (AID 1347045)
Conditions: HEK293 cGMP GloSensor cells, SNP-stimulated luminescence, 20 min; series mostly up to 38.3 µM
Method in brief: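 Luminescence was read before and 20 min after adding 50 uM SNP, which stimulates soluble guanylyl cyclase. The HEK293 cells expressing the GloSensor cGMP sensor had been preloaded with 2% reagent for 2 h and treated with compound.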
Potency is the fitted concentration of half-maximal effect.

Structure (SMILES) | Potency
CCCCCCCCCCCCCCCCCCOC[C@H](COP(=O)([O-])OCC[N+](C)(C)C)OC | 14.7 µM (active)
O=c1[nH]c2cc(Cl)ccc2c(O)c1-c1ccc(Oc2ccccc2)cc1 | inactive
COc1ccccc1N1CCN(CCN(C(=O)c2ccc(F)cc2)c2ccccn2)CC1 | inactive
CCCC(=O)NCCc1c2n(c3ccc(OC)cc13)CCCc1ccccc1-2 | inactive
CC[C@@H]1Cc2cc(O)ccc2C2=C1c1ccc(O)cc1C[C@H]2CC | 20.7 µM (active)
N[C@H]1CONC1=O | inactive
C=C1C(=O)O[C@@H]2[C@H]3O[C@]3(C)CCC=C(C)CC[C@@H]12 | 18.5 µM (active)
N#Cc1cc2nc(O)c(O)nc2cc1[N+](=O)[O-] | inactive
CCCOC(=O)c1c(-c2ccccc2)nc(CC)c(C(=O)SCC)c1CCC | inactive
Nc1ncnc2c1nc(Sc1ccc(Cl)cc1)n2[C@H]1OC2COP(=O)(O)O[C@@H]2C1O (stereo not given in full) | inactive
NCC(O)c1ccc(O)c(O)c1 (stereo not given) | inactive
NC1CONC1=O (stereo not given) | inactive
Oc1ccc(/C=C/c2ccc(/C=C/c3ccc(O)cc3)c(Br)c2)cc1 | inactive
COc1ccc(C(=O)NCc2cccnc2)cc1C(=O)NCc1cccnc1 | inactive
NC1C=CC=C(C(=O)O)C1 (stereo not given) | inactive
COc1ccc(CCN(C)CCc2ccc(OC)c(OC)c2)cc1OC | inactive
CC(=O)/C(C)=N/O | inactive
COc1ccc(CCn2nnnc2C2(c3ccc(C)cc3)CC2)cc1 | inactive
NC(N)=N[C@@H](CCC(=O)O)C(=O)O | inactive
CCCCS(=N)(=O)CC[C@H](N)C(=O)O (stereo not given in full) | inactive
